Compound activity deposited in PubChem by National Center for Advancing Translational Sciences (NCATS).
Hits are enriched below; roughly 15% of the tested compounds scored in any of these assays.
ALOX12 inh – ALOX12 (human) lipoxygenase inhibition | P18054 | purified 12hLO, xylenol orange hydroperoxide absorbance | Potency, µM (titrated, usually from 108 µM), for the others: at the top dose activity change, negative = inhibition, usual class: inhibitors | 580,000 tested, 1.1% active
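Hydroperoxide product was detected by ferrous iron/xylenol orange as the 573 to 405 nm absorbance ratio. Arachidonic acid at 40 uM (final) was turned over for 30 min at room temperature by 150 nM human 12hLO, pH 7.0 Hepes buffer, after 15 min compound preincubation.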
DT40 TDP1 no CPT – qHTS for Inhibitors of human tyrosyl-DNA phosphodiesterase 1 (TDP1): qHTS in cells in absence of CPT; DT40 Tdp1-/- hTDP1 cells, no CPT, ATP luminescence, 48 h; 420,000 tested, 15% active; Potency, µM (doses to about 46.2 µM), for inactives: at the highest dose activity change, negative = growth inhibition, actives largely listed as inhibitors; note: nearly all actives have a fitted effect of over 55% in size
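Seeded 400 DT40-hTDP1 cells/well (vehicle DMSO, no 20 nM CPT); pinned compounds; ≥48 hr at 37 °C; CellTiter-Glo luminescence as viability measure.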
ELG1 repair inh – blocks ELG1-dependent DNA repair in HEK293T cells; Potency, µM (top dose mostly 46.1 µM), inactives show at the top dose activity change, negative = inhibition, usual class: inhibitors; HEK293T ELG1-luciferase reporter, luminescence, 16 h; DNA damage induced by 5-fluorouridine; 330,000 tested, 2.3% active; note: nearly all actives have a fitted effect of over 55% in size
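Cells (2,000 per well) received 5-fluorouridine plus test compound or DMSO and were incubated 16 hr at 37 °C, 5% CO2. Luciferase activity was read by luminescence 30 min after ONE-Glo addition; signal suppression marked inhibition of damage-induced ELG1 function.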
TDP1 cell CPT – DT40-hTDP1 cell growth loss with CPT. chicken DT40 Tdp1-/-;hTDP1 cells + 20 nM CPT, ATP luminescence, 48 h. Potency, µM (doses to about 46.2 µM), without a hit: at the highest dose activity change, negative = growth inhibition, most hits filed as inhibitors. AID 686979. 420,000 tested, 12% active; note: nearly all actives have a fitted effect of over 55% in size
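Chicken DT40 Tdp1-/- cells complemented with human TDP1, 400 cells/well, exposed to compounds plus 20 nM camptothecin for at least 48 h at 37 C; viability read as ATP content by CellTiter-Glo luminescence.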
VP16 counter – inhibits Gal4-VP16 luciferase reporter, ROR gamma counter-screen; Drosophila S2 Gal4-VP16 UAS-luciferase, luminescence, 20 h; Potency, µM (doses to about 53.6 µM), without a hit: at the highest dose activity, negative = inhibition, hits mostly inhibitors; 310,000 tested, 3.5% active; AID 2546;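 note: Gal4-VP16 expression switched on by copper sulfate through the metallothionein promoter; nearly all actives have a fitted effect of over 50% in size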
RORgamma inh – ROR gamma (mouse) transcription inhibition; 310,000 tested, 5.4% active; P51450; Drosophila S2 Gal4-RORgamma UAS-luciferase reporter, 20 h; AID 2551; Potency, µM (top dose mostly 53.6 µM), inactives show top-dose activity change, negative = inhibition, usual class: inhibitors; note: nearly all actives have a fitted effect of over 60% in size
Target sequence (P51450 whole entry, looked up, the tested form may be a part): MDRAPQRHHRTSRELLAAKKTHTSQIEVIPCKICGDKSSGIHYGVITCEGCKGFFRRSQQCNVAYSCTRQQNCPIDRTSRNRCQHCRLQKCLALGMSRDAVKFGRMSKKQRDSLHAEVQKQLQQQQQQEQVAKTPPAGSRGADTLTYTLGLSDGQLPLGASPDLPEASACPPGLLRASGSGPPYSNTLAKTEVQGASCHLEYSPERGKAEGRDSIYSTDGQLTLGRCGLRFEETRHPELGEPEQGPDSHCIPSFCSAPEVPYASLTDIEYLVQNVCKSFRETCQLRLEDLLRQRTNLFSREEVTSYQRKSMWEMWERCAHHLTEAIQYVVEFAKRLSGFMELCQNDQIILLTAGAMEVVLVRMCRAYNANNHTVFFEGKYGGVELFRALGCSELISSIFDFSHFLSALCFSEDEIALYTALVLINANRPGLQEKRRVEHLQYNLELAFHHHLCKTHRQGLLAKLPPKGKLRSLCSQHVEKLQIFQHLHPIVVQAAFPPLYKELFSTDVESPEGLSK
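Drosophila Schneider cells stably carrying a metallothionein-driven Gal4 DBD–ROR gamma fusion and a UAS-Photinus luciferase reporter were exposed to compound for 1 hr, then induced with copper sulfate (700 uM final) for 20 hr at ambient temperature before luminescence reading.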
* marks the source's active call; other numbers are inactive results; u = inconclusive; x = not tested or not shown; [ ] = remark or other dose. Calls come from the whole dose curve; as a rule, active = well fitted curve in the direction sought with a large enough effect; inconclusive = small, poorly fitted or top-dose-only effect, or another doubt; inactive = no such curve, though single readings can be large; an effect the other way counts as inactive or inconclusive. % is set by controls: 0 for no effect and ±100 for the full control effect; potency is the fitted concentration of half-maximal effect.

SMILES	ALOX12 inh	DT40 TDP1 no CPT	ELG1 repair inh	TDP1 cell CPT	VP16 counter	RORgamma inh
COc1ccc(C(=O)NC(C(=O)NCc2ccccn2)C(C)C)cc1 (configuration not stated)	77%	-7%	-1%	2%	-1%	10%
Clc1ccc(Sc2cc(N3CCOCC3)nc(-c3ccccc3)n2)cc1	6%	29µM*	-6%	u	-9%	18%
CC(C)NC(=O)C1C(c2ccccc2)=Nc2ccccc2N1C(=O)c1ccc(C(F)(F)F)cc1 (configuration not stated)	-63%	u	x	u	x	x
CC(=O)n1cc(N(C(=O)CCl)c2ccc(C)cc2)c2ccccc21	u	1.6µM*	23µM*	3.3µM*	u	11µM*
COCCCNC(=O)N1CCCCCCNC(=O)[C@@H]2CCCC[C@@H]21	8%	x	x	x	x	x
COc1nc(N/N=C/c2cc3c(cc2Br)OCO3)nc(N2CCOCC2)n1	0%	u	u	u	-12%	12%
O=C(Nc1ccnn1C1CCN(C2CCCCC2)CC1)c1ccccc1	0%	2%	4%	u	0%	-17%
CCCN1CCC(N(C)C(=O)Nc2ccc(F)cc2)CC1	-36%	x	x	x	x	x
CCN(C(=O)CSc1nc2ccccc2n1Cc1ccccc1C#N)c1ccccc1	-11%	13µM*	x	15µM*	x	x
Nc1ccccc1SSc1ccccc1N	u	3.7µM*	u	5.2µM*	u	u
O=C(CC(Nc1cccc(Cl)c1Cl)C(=O)OCC(=O)c1cccs1)c1ccccc1 (configuration not stated)	-15%	0%	0%	-1%	-10%	20%
CCNC(=O)c1n[nH]c2c1CN(C(=O)c1cccc(Br)c1)CC2	50%	x	x	x	x	x
O=C(Nc1nc(-c2ccccc2)cs1)C1CCCCN1S(=O)(=O)c1ccccc1 (configuration not stated)	-18%[57.4 µM]	23µM*	u	26µM*	u	u
CC(=O)c1ccc(NC(=O)C(C)SC2CCCC2)cc1 (configuration not stated)	8%	x	x	x	x	x
COc1ccc(C(=O)NN/C=C/C(=O)c2ccc(Br)cc2)cc1	-25%	u	x	23µM*	x	x
Cc1ccc(C)c(N2CCN(C3=C(c4ccccc4)C(=O)c4ccccc43)CC2)c1	-16%	16µM*	x	7.3µM*	x	x
CCn1c2c(c(=N)c3ccccc31)CCC2	158%	-25%	21µM*	5%	-19%	27%
O=C(Nc1nnc(-c2ccc3c(c2)CCCC3)o1)c1ccccc1Cl	19%	16µM*	u	u	0.79µM*	1.3µM*
Cc1c(Cl)cccc1-n1ncc(C(=O)NCCN2CCN(C)CC2)c1C1CCN(C(=O)OC(C)(C)C)CC1	-18%	26µM*	x	u	x	x
Cc1ccc2ncc(C(=O)NCCc3ccc(S(N)(=O)=O)cc3)c(=O)n2c1	-14%	-7%	x	-8%	x	x
CCOc1cc(C(=O)Nc2ccc3nc(N4CCN(C)CC4)cc(C)c3c2)cc(OCC)c1OCC	-22%	4.6µM*	x	18µM*	x	x
O=C(OCc1ccccc1)c1cc2ccccc2[nH]1	19%	x	x	x	x	x
CCn1c(CSc2nnc(C3CC3)n2-c2ccccc2)nc2cc(S(=O)(=O)N(C)C)ccc21	11%	x	x	x	x	x
CC(C)CCNc1nc2ccccc2nc1NS(=O)(=O)c1ccc(F)cc1	0%	x	x	x	x	x
O=C(C1CCCCC1)N1CC(F)(F)C[C@H]1c1nnc(C2CC2)o1	58%	x	x	x	x	x
SMILES	ALOX12 inh	DT40 TDP1 no CPT	ELG1 repair inh	TDP1 cell CPT	VP16 counter	RORgamma inh
O=C(C[n+]1ccccc1)Nc1ccc(Oc2ccccc2)cc1	-5%	u	-8%	12µM*	1%	-3%
OC[C@@H]1CN(Cc2ccc(Cl)cc2)C[C@H](n2cnc3c(N4CCN(c5ccccc5)CC4)ncnc32)O1	-24%	18µM*	x	u	x	x
Cc1cc(NC(=O)c2ccccc2C)n(-c2cccc(F)c2)n1	1%	-29%	-2%	-16%	-11%	-8%
Cc1ccc(C2=Nc3ccc(Cl)cc3OC2)cc1	22µM*	x	x	x	x	x
CCN1C(=S)SC(=O)C1=C1C=C(C)OC(C)=C1	0%	u	u	-9%	16%	u
Cc1cn2nc(C(=O)N3CCCCC3)cc2c(N(C)Cc2ccccc2)n1	10%	x	x	x	x	x
CC(N1CCOC1=O)S(=O)(=O)c1ccccc1 (configuration not stated)	35µM*	-6%	u	1%	6%	-28%
COc1ccc(CNS(=O)(=O)c2cc(-c3cc(C)no3)ccc2C)cc1OC	-3%	-21%	23µM*	-26%	-4%	25%
O=C(Nc1ccccc1)c1ccc(S(=O)(=O)N2CCCCC2)cc1	19%	u	-12%	-4%	u	u
C=CCSc1nc2c(c(=O)n(C)c(=O)n2C)n1Cc1ccc(Cl)cc1	4%	x	x	x	x	x
Cc1nnc(N2CCC(C(=O)N3CCCCCC3)CC2)c2nn(-c3ccc(Cl)cc3)c(C)c12	4%	u	u	18µM*	-10%	2%
Cc1oc(-c2ccccc2Cl)nc1CS(=O)CC(=O)N1CCN(c2cccc(C(F)(F)F)c2)CC1 (configuration not stated)	-18%	13µM*	x	9.2µM*	x	x
COCCn1ncc(N2CCCC(CC(=O)NC3CCCCC3)C2)cc1=O (configuration not stated)	21%	x	x	x	x	x
CCOC(=O)N1CCN(Cc2nc3cc(NC(=O)CC(C)C)ccc3n2CC)CC1	-49%	9.2µM*	u	15µM*	-1%	-13%
c1coc(-c2nc(C3CCOC3)nn2C2Cc3ccccc3C2)c1 (configuration not stated)	29%	x	x	x	x	x
O=C(Nc1ccc(Cl)cn1)c1ccc(Br)c(S(=O)(=O)N2CCCCC2)c1	14%	u	-4%	23µM*	-8%	-8%
CCOC(=O)c1csc(NC(=O)CC[C@H]2NC(=O)c3ccccc3NC2=O)n1	35%	x	x	x	x	x
Cc1c(-c2ccccc2)oc2c(C(=O)N(C)C3CCCCC3)cccc2c1=O	12%	x	x	x	x	x
